In PubChem BioAssay AID1159580 (chemical genetic matrix, 2015):
Screen size: about 5,500 compounds; about 2,000 (36%) were called active. Not shown: some 18% with an inconclusive outcome. No stated cut-off is given here; in the data, active means normalized growth mostly below about 0.91 (no sharp cut-off); inconclusive means no clear call, values can overlap the other calls; inactive means mostly above about 0.92. The list shows a part of the results.

Test: chemical genetic growth profiling, strain panel (AID 1159580);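 further: tested at 20 µM; growth read once vehicle control cultures reached saturation at 30 °C; 1 = growth at the plate median or of vehicle wells; lower values mean less growth of the strain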
Conditions: S. cerevisiae deletion strains, growth OD
[1] = locus YAL040C, strain CLN3, hits give low values
[2] = locus YDR363W, strain ESC2, hits give low values
[3] = locus YER002W, strain NOP16, hits give low values
[4] = locus YNL175C, strain NOP13, hits give low values
[5] = locus YNL197C, strain WHI3, hits give low values
[6] = locus YNL224C, strain SQS1, hits give low values
[7] = locus YOR083W, strain WHI5 (second series), hits give low values
[8] = locus YPL055C, strain LGE1, hits give low values

Measured: normalized growth

CN(C)CC[C@@H](c1ccc(Cl)cc1)c1ccccn1
inactive: [1] 1 | [2] 1 | [3] 0.998 | locus YGR078C, strain PAC10, hits give low values 1.01 | [4] 1.01 | [5] 1 | [6] 0.999 | [7] 1.01 | [8] 1.01

OC[C@H]1NC[C@@H](O)[C@@H]1O
inactive: [1] 0.993 | locus YCL061C, strain MRC1 (second series), hits give low values 1 | [2] 1.02 | [3] 0.998 | locus YGR229C, strain SMI1, hits give low values 1.02 | locus YNL153C, strain GIM3, hits give low values 0.999 | [4] 0.991 | [5] 1 | [6] 0.992 | [7] 1.01 | [8] 0.996 | locus YPL241C, strain CIN2, hits give low values 1.01
